Measurements as given in PubChem BioAssay (EPA / NIEHS).
Calls of active or inactive are those of the source. Rule for the calls: active = hit-call score of the fitted dose curve at least 0.9, where 1 is the maximum; inactive = score below 0.9.

How the values were obtained:
[1] = molecular target: Paired box protein Pax-6 (Homo sapiens) (UniProt P26367); experiment: ATG_Pax6_CIS: Attagene CIS-FACTORIAL HepG2 Assay for human Paired Box 6 (PAX6) (AID 2282956); conditions: HepG2 CIS-FACTORIAL PAX6 reporter transcription, RNA readout; actives raise or lower the signal
Method in brief: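 Values derive from bidirectional curve fitting of reporter mRNA signal relative to DMSO. HepG2 cells bearing transfected cis-regulated MRTUs were exposed for 24 h; transcripts were read by RT-PCR and capillary electrophoresis.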

[2] = ATG_PXRE_CIS: Attagene CIS-FACTORIAL HepG2 Assay for human Pregnane X Receptor Element (PXRE) (AID 2282957); conditions: HepG2 Attagene CIS-FACTORIAL PXRE reporter, mRNA; actives raise or lower the signal
Method in brief: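 Using HepG2 transfected with multiple reporter transcription units, endogenous factor-driven transcription was scored as reporter mRNA after 24 h exposure.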

[3] = ATG_RORE_CIS: Attagene CIS-FACTORIAL HepG2 Assay for human RAR-related Orphan Receptor Element (RORE) (AID 2282959); conditions: HepG2 Attagene cis-factorial RORE reporter, mRNA; actives raise or lower the signal
Method in brief: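 Cells were HepG2 carrying transfected cis-regulated reporter constructs, dosed for 24 hours. Total RNA was reverse-transcribed and reporter cDNA amplified, fluorescently labeled and sized by capillary electrophoresis. Activity was fitted bidirectionally relative to DMSO.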

[4] = ATG_Sox_CIS: Attagene CIS-FACTORIAL HepG2 Assay for human SRY-box transcription factor (SOX) (AID 2282960); conditions: HepG2 Attagene cis-factorial SOX reporter, mRNA; actives raise or lower the signal
Method in brief: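 Transient MRTU transfection of HepG2; 24 h compound incubation; TriZol RNA, oligo(dT) RT, PCR, 6-FAM primer extension, HpaI cut, CE. Bidirectional fit, DMSO = baseline.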

[5] = molecular target: Transcription factor Sp1 (Homo sapiens) (UniProt P08047); experiment: ATG_Sp1_CIS: Attagene CIS-FACTORIAL HepG2 Assay for human Specificity Protein 1 (Sp1) (AID 2282961); conditions: HepG2 Sp1 cis-reporter transcription, actives raise or lower the signal
Method in brief: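 Endogenous Sp1 activity was gauged in human liver HepG2 cells bearing transfected reporter units under a cis-regulating promoter. After 24 h dosing, reporter mRNA was quantified by RT-PCR with capillary electrophoresis, and activity fitted bidirectionally versus DMSO.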

[6] = ATG_SREBP_CIS: Attagene CIS-FACTORIAL HepG2 Assay for human Sterol Regulatory Element Binding (SREBP) (AID 2282962); conditions: HepG2 Attagene cis-factorial SREBP reporter, mRNA; actives raise or lower the signal
Method in brief: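 Values derive from bidirectional curve fitting with DMSO as baseline. The underlying measurement is reporter mRNA from cis-element-regulated units in transiently transfected HepG2, quantified by RT-PCR and capillary electrophoresis after 24 h exposure.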

[7] = molecular target: Signal transducer and activator of transcription 3 (Homo sapiens) (UniProt P40763); experiment: ATG_STAT3_CIS: Attagene CIS-FACTORIAL HepG2 Assay for human Signal Transducer and Activator of Transcription 3 (STAT3) (AID 2282963); conditions: HepG2, Attagene cis-factorial STAT3 reporter transcription; actives raise or lower the signal
Method in brief: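 Fluorescence intensity of 6-FAM-labelled reporter fragments, separated by capillary electrophoresis after RT-PCR, gave the signal. Cells were HepG2 transfected with cis-element reporter units and treated 24 h; fitting was bidirectional relative to DMSO.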

[8] = ATG_TA_CIS: Attagene CIS-FACTORIAL HepG2 Assay for human TA Basal Promoter (AID 2282964); conditions: HepG2 Attagene CIS-factorial TA basal promoter reporter; actives raise or lower the signal
Method in brief: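 Steps: transfect HepG2 with MRTUs; dose 24 h; isolate RNA, DNase-treat, reverse-transcribe; PCR and FAM-label reporter cDNA; digest with HpaI 2h at 37 C; run capillary electrophoresis. Activity fitted both directions against DMSO.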

[9] = ATG_TCF_b_cat_CIS: Attagene CIS-FACTORIAL HepG2 Assay for human T-Cell-Factor with beta-catenin (TCF/b-cat) (AID 2282965); conditions: HepG2 TCF/beta-catenin cis-reporter transcription, actives raise or lower the signal
Method in brief: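 Cells of the HepG2 line carry transiently transfected reporter units whose promoters respond to endogenous factors. Twenty-four hours post-dosing, reporter mRNA induction is measured by fluorescent RT-PCR and capillary electrophoresis, with DMSO as baseline.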

[10] = ATG_PPRE_CIS: Attagene CIS-FACTORIAL HepG2 Assay for human Peroxisome Proliferator-activated Response Element (PPRE) (AID 2282958); conditions: HepG2 PPRE cis-element reporter, Attagene transcription factor profiling; actives raise or lower the signal
Method in brief: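 Cells are first transfected transiently with the multiplexed reporter library, then dosed for 24 h. Total RNA is reverse-transcribed, amplified, fluorescently end-labeled and HpaI-cut before capillary electrophoresis; activity is fitted bidirectionally against DMSO controls.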

Chain of Paired box protein Pax-6 (Homo sapiens) (P26367 whole entry, looked up): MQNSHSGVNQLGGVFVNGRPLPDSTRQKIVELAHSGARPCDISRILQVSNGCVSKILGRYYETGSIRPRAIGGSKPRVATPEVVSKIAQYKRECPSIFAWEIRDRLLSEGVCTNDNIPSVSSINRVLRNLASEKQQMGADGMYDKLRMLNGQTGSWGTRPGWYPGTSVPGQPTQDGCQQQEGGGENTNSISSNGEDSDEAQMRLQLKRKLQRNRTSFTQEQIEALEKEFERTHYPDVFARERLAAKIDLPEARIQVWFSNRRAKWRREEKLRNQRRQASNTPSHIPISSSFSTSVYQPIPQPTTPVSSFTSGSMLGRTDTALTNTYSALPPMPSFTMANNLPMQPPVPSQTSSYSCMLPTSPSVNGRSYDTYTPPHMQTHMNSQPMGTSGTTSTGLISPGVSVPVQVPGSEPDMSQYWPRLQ
Chain of Transcription factor Sp1 (Homo sapiens) (P08047 whole entry, looked up): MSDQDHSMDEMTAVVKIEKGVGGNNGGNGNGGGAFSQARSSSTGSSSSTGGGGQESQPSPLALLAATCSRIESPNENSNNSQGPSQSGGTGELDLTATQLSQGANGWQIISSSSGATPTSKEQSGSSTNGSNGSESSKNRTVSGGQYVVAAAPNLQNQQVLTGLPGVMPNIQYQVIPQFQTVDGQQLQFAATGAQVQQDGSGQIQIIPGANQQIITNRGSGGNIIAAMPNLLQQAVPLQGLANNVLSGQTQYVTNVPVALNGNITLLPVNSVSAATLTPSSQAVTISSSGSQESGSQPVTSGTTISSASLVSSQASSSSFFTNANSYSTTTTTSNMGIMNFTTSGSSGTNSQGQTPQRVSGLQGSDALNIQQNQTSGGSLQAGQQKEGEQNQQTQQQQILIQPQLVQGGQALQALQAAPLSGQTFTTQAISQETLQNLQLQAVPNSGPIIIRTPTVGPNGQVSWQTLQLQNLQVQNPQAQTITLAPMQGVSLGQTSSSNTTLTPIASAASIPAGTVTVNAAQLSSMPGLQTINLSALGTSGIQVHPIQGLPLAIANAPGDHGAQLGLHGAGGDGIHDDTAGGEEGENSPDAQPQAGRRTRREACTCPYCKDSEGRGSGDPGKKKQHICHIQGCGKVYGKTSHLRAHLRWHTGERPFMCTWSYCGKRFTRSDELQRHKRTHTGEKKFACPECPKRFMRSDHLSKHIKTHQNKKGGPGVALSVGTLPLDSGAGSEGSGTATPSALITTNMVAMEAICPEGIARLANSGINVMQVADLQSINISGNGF
Chain of Signal transducer and activator of transcription 3 (Homo sapiens) (P40763 whole entry, looked up, the tested form may be a part): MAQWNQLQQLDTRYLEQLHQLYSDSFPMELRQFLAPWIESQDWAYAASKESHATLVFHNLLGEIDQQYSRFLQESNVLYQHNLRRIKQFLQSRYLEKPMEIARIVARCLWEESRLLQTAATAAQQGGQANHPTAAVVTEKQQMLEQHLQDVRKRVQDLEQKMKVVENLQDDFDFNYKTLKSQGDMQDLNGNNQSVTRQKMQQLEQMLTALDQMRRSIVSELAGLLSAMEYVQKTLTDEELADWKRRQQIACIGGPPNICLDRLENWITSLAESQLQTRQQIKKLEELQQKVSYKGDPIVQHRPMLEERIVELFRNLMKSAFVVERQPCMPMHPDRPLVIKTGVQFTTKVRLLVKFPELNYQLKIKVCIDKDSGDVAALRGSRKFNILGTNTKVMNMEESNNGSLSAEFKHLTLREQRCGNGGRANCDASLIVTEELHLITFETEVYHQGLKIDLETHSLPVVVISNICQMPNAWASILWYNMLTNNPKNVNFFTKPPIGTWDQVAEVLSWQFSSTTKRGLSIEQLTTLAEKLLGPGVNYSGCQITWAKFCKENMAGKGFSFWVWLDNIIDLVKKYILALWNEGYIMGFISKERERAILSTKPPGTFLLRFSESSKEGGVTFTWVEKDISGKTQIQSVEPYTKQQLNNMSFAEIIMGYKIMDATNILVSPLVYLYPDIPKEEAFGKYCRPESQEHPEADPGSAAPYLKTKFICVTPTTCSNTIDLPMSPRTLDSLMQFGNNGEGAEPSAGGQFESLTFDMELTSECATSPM

SMILES: CCN(CC)c1ccc(C(=O)c2ccccc2C(=O)O)c(O)c1
- outcome [1]: inactive
- AC50 [2]: 1.09 µM (active)
- outcome [3]: inactive
- outcome [4]: inactive
- outcome [5]: inactive
- outcome [6]: inactive
- outcome [7]: inactive
- outcome [8]: inactive
- outcome [9]: inactive

SMILES: COc1ccc(-c2coc3cc(O)ccc3c2=O)cc1
- outcome [1]: inactive
- AC50 [2]: 11.3 µM (active)
- outcome [10]: inactive
- outcome [4]: inactive
- outcome [5]: inactive
- outcome [6]: inactive
- outcome [7]: inactive
- outcome [8]: inactive
- outcome [9]: inactive

SMILES: O=C(C(Cl)Cl)N1CCOC12CCCCC2
- AC50 [1]: 13.1 µM (active)
- outcome [2]: inactive
- outcome [10]: inactive
- outcome [4]: inactive
- outcome [6]: inactive
- outcome [7]: inactive
- AC50 [8]: 12 µM (active)
- outcome [9]: inactive

SMILES: C=CCOCC(O)CCl (configuration not stated)
- outcome [1]: inactive
- AC50 [2]: 35.5 µM (active)
- outcome [10]: inactive
- outcome [3]: inactive
- outcome [5]: inactive
- outcome [6]: inactive
- outcome [8]: inactive
- outcome [9]: inactive

SMILES: C=C(C)[C@H]1CC=C(C)CC1
- outcome [1]: inactive
- AC50 [2]: 51 µM (active)
- outcome [4]: inactive
- outcome [5]: inactive
- outcome [6]: inactive
- outcome [7]: inactive
- outcome [8]: inactive
- outcome [9]: inactive

SMILES: CC(C)(C)c1ccc(OC(=O)c2ccccc2O)cc1
- outcome [1]: inactive
- AC50 [2]: 15.3 µM (active)
- outcome [3]: inactive
- outcome [4]: inactive
- outcome [5]: inactive
- outcome [6]: inactive
- outcome [7]: inactive
- outcome [8]: inactive
- outcome [9]: inactive

SMILES: NC(CO)(CO)CO
- outcome [1]: inactive
- AC50 [2]: 42 µM (active)
- outcome [3]: inactive
- outcome [5]: inactive
- outcome [6]: inactive
- outcome [7]: inactive
- outcome [8]: inactive
- outcome [9]: inactive

SMILES: c1ccc2c(c1)ccc1cc3c(ccc4ccccc43)cc12
- outcome [1]: inactive
- outcome [2]: inactive
- outcome [3]: inactive
- outcome [4]: inactive
- outcome [5]: inactive
- outcome [6]: inactive
- outcome [7]: inactive
- outcome [8]: inactive
- outcome [9]: inactive

SMILES: O=C(Nc1ccccc1SSc1ccccc1NC(=O)c1ccccc1)c1ccccc1
- outcome [1]: inactive
- AC50 [2]: 4.44 µM (active)
- AC50 [3]: 2.56 µM (active)
- outcome [4]: inactive
- outcome [5]: inactive
- outcome [6]: inactive
- outcome [7]: inactive
- outcome [8]: inactive
- outcome [9]: inactive

SMILES: O=C(O)C(c1ccc(Cl)cc1)c1ccc(Cl)cc1
- outcome [1]: inactive
- AC50 [2]: 62.7 µM (active)
- outcome [3]: inactive
- outcome [4]: inactive
- outcome [5]: inactive
- outcome [6]: inactive
- outcome [7]: inactive
- outcome [8]: inactive
- outcome [9]: inactive

SMILES: C=C(C)c1cccc(C(C)(C)N=C=O)c1
- outcome [1]: inactive
- AC50 [2]: 0.0919 µM (active)
- outcome [3]: inactive
- outcome [4]: inactive
- outcome [5]: inactive
- outcome [6]: inactive
- outcome [7]: inactive
- outcome [8]: inactive
- outcome [9]: inactive

SMILES: Cc1ccc(N/N=c2\c(=O)cc/c(=N/Nc3ccc(S(=O)(=O)O)cc3)c2=O)c(C)c1
- outcome [1]: inactive
- AC50 [2]: 42.6 µM (active)
- outcome [3]: inactive
- outcome [4]: inactive
- outcome [5]: inactive
- outcome [6]: inactive
- outcome [7]: inactive
- outcome [8]: inactive
- outcome [9]: inactive

SMILES: CC1(C)[C@H]2CC[C@]1(C)C(=O)C2
- outcome [1]: inactive
- outcome [2]: inactive
- outcome [3]: inactive
- outcome [4]: inactive
- outcome [5]: inactive
- outcome [6]: inactive
- outcome [7]: inactive
- outcome [8]: inactive
- outcome [9]: inactive

SMILES: C[C@]12CCC(=O)C=C1CC[C@@H]1[C@@H]2C(=O)C[C@@]2(C)[C@H]1CC[C@]2(O)C(=O)CO
- outcome [1]: inactive
- AC50 [2]: 39.5 µM (active)
- outcome [3]: inactive
- outcome [4]: inactive
- outcome [5]: inactive
- outcome [6]: inactive
- outcome [7]: inactive
- outcome [8]: inactive
- outcome [9]: inactive

SMILES: CCc1ccc2c(c1)C(=O)c1ccccc1C2=O
- outcome [1]: inactive
- AC50 [2]: 3.01 µM (active)
- outcome [3]: inactive
- outcome [4]: inactive
- outcome [5]: inactive
- outcome [6]: inactive
- outcome [8]: inactive
- outcome [9]: inactive

SMILES: CC1=CC[C@H](C(C)C)C=C1
- outcome [1]: inactive
- AC50 [2]: 1.98 µM (active)
- outcome [4]: inactive
- outcome [5]: inactive
- outcome [6]: inactive
- outcome [7]: inactive
- outcome [8]: inactive
- outcome [9]: inactive

SMILES: C[C@]12C=CC(=O)C=C1CC[C@@H]1[C@@H]2[C@@H](O)C[C@@]2(C)[C@H]1CC[C@]2(O)C(=O)CO
- outcome [1]: inactive
- AC50 [2]: 100 µM (active)
- outcome [3]: inactive
- outcome [4]: inactive
- outcome [5]: inactive
- outcome [6]: inactive
- outcome [7]: inactive
- outcome [8]: inactive
- outcome [9]: inactive

SMILES: CC(C)=CCC/C(C)=C\C#N
- outcome [1]: inactive
- AC50 [2]: 28.1 µM (active)
- outcome [3]: inactive
- outcome [4]: inactive
- outcome [5]: inactive
- outcome [6]: inactive
- outcome [7]: inactive
- outcome [8]: inactive
- outcome [9]: inactive

SMILES: O=Cc1ccc(CO)o1
- outcome [1]: inactive
- outcome [2]: inactive
- outcome [3]: inactive
- outcome [4]: inactive
- outcome [5]: inactive
- outcome [6]: inactive
- outcome [8]: inactive
- outcome [9]: inactive

SMILES: N=c1ccn2c(n1)O[C@H]1[C@H](O)[C@@H](CO)O[C@H]12
- outcome [1]: inactive
- outcome [2]: inactive
- outcome [3]: inactive
- outcome [4]: inactive
- outcome [5]: inactive
- outcome [6]: inactive
- outcome [7]: inactive
- outcome [8]: inactive
- outcome [9]: inactive

SMILES: C=C[Si](C)(C)O[Si](C)(C)C=C
- outcome [1]: inactive
- AC50 [2]: 27.9 µM (active)
- outcome [3]: inactive
- outcome [4]: inactive
- outcome [5]: inactive
- outcome [6]: inactive
- outcome [7]: inactive
- outcome [8]: inactive
- outcome [9]: inactive

SMILES: CC(=O)NS(=O)(=O)c1ccc(N)cc1
- outcome [1]: inactive
- outcome [2]: inactive
- outcome [3]: inactive
- outcome [4]: inactive
- outcome [5]: inactive
- outcome [6]: inactive
- outcome [8]: inactive
- outcome [9]: inactive

SMILES: CCO[Si](C)(OCC)OCC
- outcome [1]: inactive
- outcome [2]: inactive
- outcome [3]: inactive
- outcome [4]: inactive
- outcome [5]: inactive
- outcome [6]: inactive
- outcome [7]: inactive
- outcome [8]: inactive
- outcome [9]: inactive

SMILES: O=C1C(N(CO)C(=O)NCO)N(CO)C(=O)N1CO (configuration not stated)
- outcome [1]: inactive
- outcome [2]: inactive
- outcome [3]: inactive
- outcome [4]: inactive
- outcome [5]: inactive
- outcome [6]: inactive
- outcome [7]: inactive
- outcome [8]: inactive
- outcome [9]: inactive

SMILES: CC(C)(C)C1CCCCC1=O (configuration not stated)
- outcome [1]: inactive
- AC50 [2]: 76.6 µM (active)
- outcome [3]: inactive
- outcome [4]: inactive
- outcome [5]: inactive
- outcome [6]: inactive
- outcome [7]: inactive
- outcome [8]: inactive
- outcome [9]: inactive
